RORgamma inh = ROR gamma (mouse) transcription inhibition; 310,000 tested, 5.4% active; Potency, µM (doses to about 53.6 µM), usual class: inhibitors; Drosophila S2 Gal4-RORgamma UAS-luciferase reporter, 20 h; P51450; further: nearly all actives have a fitted effect of over 60% in size
Target sequence (P51450 whole entry, looked up, the tested form may be a part): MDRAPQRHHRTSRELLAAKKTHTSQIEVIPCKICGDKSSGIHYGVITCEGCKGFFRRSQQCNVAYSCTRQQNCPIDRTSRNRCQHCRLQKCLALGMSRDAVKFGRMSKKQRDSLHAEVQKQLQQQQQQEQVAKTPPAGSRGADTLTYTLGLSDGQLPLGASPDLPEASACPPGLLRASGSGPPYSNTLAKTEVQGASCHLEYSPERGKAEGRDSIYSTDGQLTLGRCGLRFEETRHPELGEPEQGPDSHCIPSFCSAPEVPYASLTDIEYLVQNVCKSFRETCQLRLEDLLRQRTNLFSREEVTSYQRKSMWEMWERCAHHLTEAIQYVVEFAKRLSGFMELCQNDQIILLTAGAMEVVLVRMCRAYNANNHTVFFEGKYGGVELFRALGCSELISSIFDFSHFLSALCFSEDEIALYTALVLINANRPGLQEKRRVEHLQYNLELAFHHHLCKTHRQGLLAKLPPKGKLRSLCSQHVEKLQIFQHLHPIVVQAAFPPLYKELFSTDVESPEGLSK
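Schneider cells (Drosophila), stable Gal4 DBD–ROR gamma + UAS-luc; 1 hr cmpd preincubation; Cu2+ induction 700 uM final; 20 hr ambient; luminescence.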
ELG1 repair inh = inhibitors of ELG1-dependent DNA repair in HEK293T cells; HEK293T ELG1-luciferase reporter, luminescence, 16 h; DNA damage induced by 5-fluorouridine; Potency, µM (titrated, usually from 46.1 µM), actives largely listed as inhibitors; 330,000 tested, 2.3% active; further: nearly all actives have a fitted effect of over 55% in size
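Overnight (16 hr) co-exposure of 2,000 cells/well to 5-fluorouridine and compound at 37 °C preceded detection. Luciferase was quantified via ONE-Glo luminescence; loss of signal denotes inhibition.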
Gal4-VP16 FLuc = Gal4-VP16 reporter inhibition counter-screen; Potency, µM (titrated, usually from 53.6 µM), hits mostly inhibitors; Drosophila S2 Gal4-VP16 UAS-luciferase, luminescence, 20 h; 310,000 tested, 3.5% active;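 further: Gal4-VP16 expression switched on by copper sulfate through the metallothionein promoter; nearly all actives have a fitted effect of over 50% in size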
DT40 TDP1 CPT = DT40-hTDP1 cell growth loss with CPT; chicken DT40 Tdp1-/-;hTDP1 cells + 20 nM CPT, ATP luminescence, 48 h; Potency, µM (top dose mostly 46.2 µM), actives largely listed as inhibitors; 420,000 tested, 12% active; AID 686979; further: nearly all actives have a fitted effect of over 55% in size
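Cell growth measured by CellTiter-Glo luminescence after a minimum 48 h, 37 C compound exposure with 20 nM CPT in Tdp1-knockout DT40 cells stably expressing hTDP1, seeded 400/well; qHTS titration format.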
DT40 TDP1 no CPT = qHTS for Inhibitors of human tyrosyl-DNA phosphodiesterase 1 (TDP1): qHTS in cells in absence of CPT | DT40 Tdp1-/- hTDP1 cells, no CPT, ATP luminescence, 48 h | Potency, µM (titrated, usually from 46.2 µM), most hits filed as inhibitors | 420,000 tested, 15% active | AID 686978, 2013; further: nearly all actives have a fitted effect of over 55% in size
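Chicken DT40 Tdp1-/- cells stably complemented with human TDP1 were seeded at 400 cells/well with DMSO in place of 20 nM camptothecin. After compound pinning, cells grew at least 48 hr at 37 °C; viability read by CellTiter-Glo luminescence.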
12-LOX inh = ALOX12 (human) lipoxygenase inhibition | Potency, µM (highest dose often 108 µM), most hits filed as inhibitors | purified 12hLO, xylenol orange hydroperoxide absorbance | AID 1671190 | 580,000 tested, 1.1% active
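Purified human 12hLO at 150 nM in 25 mM Hepes, 0.01% Triton X-100, pH 7.0, preincubated 15 min at room temperature with compound. Reaction started with 40 uM arachidonic acid, 30 min at room temperature. Hydroperoxide measured by Fe-xylenol orange, 573/405 nm absorbance ratio.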
Large screens that a line does not name were inactive. Rows were chosen to be rich in hits. Some 15% of all compounds tested hit in one or more screens of this group. The call rests on the fitted dose curve; in most records, active means well fitted curve in the direction sought with a large enough effect; inconclusive means small, poorly fitted or top-dose-only effect, or another doubt; inactive means no such curve, though single readings can be large; an effect the other way counts as inactive or inconclusive.

COc1ccc(N2CCN(C(=O)CSc3n[nH]c(-c4ccccc4)n3)CC2)cc1	DT40 TDP1 CPT inconclusive, DT40 TDP1 no CPT inconclusive (no result: RORgamma inh, ELG1 repair inh, Gal4-VP16 FLuc)
COCc1cc(C[C@@H]2CC[C@H](O)[C@@H](CN(C(=O)Nc3ccccc3OC)C(=O)Nc3ccccc3OC)O2)no1	none (no result: RORgamma inh, ELG1 repair inh, Gal4-VP16 FLuc, DT40 TDP1 CPT, DT40 TDP1 no CPT)
O=C(NCc1cccs1)C1CCCN1C(=O)Nc1ccccc1Cl (configuration not stated)	DT40 TDP1 no CPT 23.1µM
CC1CCC(NC(=O)Nc2cccs2)CC1 (configuration not stated)	RORgamma inh inconclusive, ELG1 repair inh inconclusive, 12-LOX inh 12.6µM
Cc1ccc(C(=O)CSc2nnc(COc3cccc4cccnc34)o2)cc1	RORgamma inh inconclusive, ELG1 repair inh inconclusive, Gal4-VP16 FLuc inconclusive, DT40 TDP1 CPT 10µM, DT40 TDP1 no CPT 23µM
Cn1nccc1C(=O)N1CCC(Oc2cccc(F)c2)C1 (configuration not stated)	none (no result: RORgamma inh, ELG1 repair inh, Gal4-VP16 FLuc, DT40 TDP1 CPT, DT40 TDP1 no CPT)
Cc1ccc(N(C(=O)Cn2nnc3ccccc32)C(C(=O)NC2CCCCC2)c2cn(C)nc2C)cc1 (configuration not stated)	ELG1 repair inh inconclusive, DT40 TDP1 CPT inconclusive
CCc1ccc(C(=O)c2c(N)c(-c3nc4ccccc4[nH]3)c3ccccn23)cc1	none (no result: RORgamma inh, ELG1 repair inh, Gal4-VP16 FLuc, DT40 TDP1 CPT, DT40 TDP1 no CPT)
COc1ccc(C(=O)OCC(=O)Nc2ccccc2)cc1[N+](=O)[O-]	none
COc1ccccc1CNc1ncncc1-c1ccc(N(C)C)cc1	RORgamma inh 22.4µM, DT40 TDP1 CPT inconclusive, DT40 TDP1 no CPT inconclusive, 12-LOX inh inconclusive (no result: ELG1 repair inh)
CCOC(=O)c1ccccc1NC(=O)CN1CCC(n2nnc3cc(C(F)(F)F)ccc32)CC1	DT40 TDP1 no CPT inconclusive
Clc1ccc(-c2nc(-c3ccc(Br)o3)no2)c(Cl)c1	none (no result: RORgamma inh, ELG1 repair inh, Gal4-VP16 FLuc, DT40 TDP1 CPT, DT40 TDP1 no CPT)
CC(=O)c1ccc(N2CCN(C(=O)Cc3ccccc3)CC2)c(F)c1	RORgamma inh inconclusive, DT40 TDP1 CPT inconclusive, DT40 TDP1 no CPT inconclusive
C/C(=N\NC(=S)Nc1ccccc1C)C1Cc2ccccc2C(=O)O1 (configuration not stated)	RORgamma inh 2.8µM, ELG1 repair inh inconclusive, Gal4-VP16 FLuc inconclusive, DT40 TDP1 CPT inconclusive, DT40 TDP1 no CPT 6.5µM, 12-LOX inh inconclusive
O=c1[nH]c2cc3c(cc2cc1C(c1nnnn1Cc1ccccc1)N1CCCCCC1)OCCO3 (configuration not stated)	ELG1 repair inh inconclusive, Gal4-VP16 FLuc inconclusive, DT40 TDP1 CPT 16µM, DT40 TDP1 no CPT inconclusive
COc1ccc(S(=O)(=O)N2CCN(Cc3ccco3)CC2)cc1	12-LOX inh 2.5µM
CCn1ccnc1CN1CC[C@H](N2CCN(C)CC2)[C@H](CCC(=O)O)C1	none (no result: RORgamma inh, ELG1 repair inh, Gal4-VP16 FLuc, DT40 TDP1 CPT, DT40 TDP1 no CPT)
O=c1[nH]c2ccccc2nc1-c1ccccc1	ELG1 repair inh inconclusive
N#Cc1cc(-c2ccccc2)nc(Oc2ccccc2)n1	DT40 TDP1 CPT inconclusive, DT40 TDP1 no CPT 18.4µM
Cc1ccc[n+](CC(=O)Nc2cc(C(F)(F)F)ccc2Cl)c1	none
CCn1c(CSc2nc3ccccc3s2)nc2ccccc21	RORgamma inh 10µM, Gal4-VP16 FLuc inconclusive, DT40 TDP1 CPT inconclusive, DT40 TDP1 no CPT 16µM
O=C(Nc1ccc(CN2CCOCC2)cc1)c1cccc(-c2cc3ccccc3oc2=O)c1	ELG1 repair inh inconclusive, DT40 TDP1 CPT 16.4µM, DT40 TDP1 no CPT inconclusive
CCOc1ccc(-c2ccc(C#N)c(SCC(=O)Nc3ccc(F)cc3)n2)cc1	none (no result: RORgamma inh, ELG1 repair inh, Gal4-VP16 FLuc, DT40 TDP1 CPT, DT40 TDP1 no CPT)
COc1ccccc1CNc1ncnc2ccc(-c3cccc(NS(C)(=O)=O)c3)cc12	RORgamma inh inconclusive, Gal4-VP16 FLuc inconclusive, DT40 TDP1 CPT 1.64µM, DT40 TDP1 no CPT 1.46µM (no result: ELG1 repair inh)
CC(C)Oc1ccc(C(=O)Nc2nc3ccccc3[nH]2)cc1	RORgamma inh 1.12µM, ELG1 repair inh inconclusive, Gal4-VP16 FLuc 2.82µM, DT40 TDP1 CPT 18.4µM, DT40 TDP1 no CPT 9.2µM
CCCCN(C(=O)CCC(=O)Nc1cc(C)on1)C(C(=O)NC1CCCC1)c1ccc(OC)cc1 (configuration not stated)	DT40 TDP1 CPT inconclusive
CNC(=S)N(CCc1c(C)[nH]c2ccc(OC)cc12)Cc1cc(OC)c(OC)c(OC)c1	ELG1 repair inh inconclusive, DT40 TDP1 no CPT inconclusive
CCOC(=O)c1c(C)nc2sc3c(=O)n(-c4ccc(OC)cc4)nnc3c2c1-c1ccc(OC)cc1	ELG1 repair inh inconclusive, DT40 TDP1 CPT inconclusive, DT40 TDP1 no CPT inconclusive, 12-LOX inh inconclusive
O=C(C[C@@H]1C/C=C\CCC(=O)OC[C@@H]2CCCN2C1=O)N[C@H](CO)Cc1ccccc1	none (no result: RORgamma inh, Gal4-VP16 FLuc)
COc1ccc(-n2c(COc3ccc(C)cc3)nnc2SCC(N)=O)cc1	RORgamma inh 11.2µM, 12-LOX inh inconclusive
COc1ccc(/C=C/c2nnc(NC(=O)CSc3ccc(Cl)cc3)s2)cc1	ELG1 repair inh inconclusive, DT40 TDP1 CPT 6.51µM, DT40 TDP1 no CPT 16.4µM
